PubChem BioAssay (EPA / NIEHS)
Calls of active or inactive are those of the source. The calls were made as follows: active = hit-call score of the fitted dose curve at least 0.9, where 1 is the maximum; inactive = score below 0.9.

How the values were obtained:
Conditions in all cases: mRNA level, 48 h; actives raise or lower the signal
[1] = read-out: Bcl-2 (BID) gene, BID (gene 637); assay: LTEA_HepaRG_BID: Life Technologies and Expression Analysis (LTEA) Assay for Bcl-2 (BID) gene using HepaRG (AID 2283476)
In short: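 Gene expression by qRT-PCR in HepaRG cells after 48 h exposure, duplicate wells, eight half-log concentrations topping at 100 uM in 0.5% DMSO. Normalized to ACTB, GAPDH, POLR2A; bidirectional fitting relative to DMSO.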

[2] = read-out: Caspase-3 (Homo sapiens) (UniProt P42574); assay: LTEA_HepaRG_CASP3: Life Technologies and Expression Analysis (LTEA) Assay for cysteine-aspartic acid protease (CASP3) using HepaRG (AID 2283477)
In short: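 Expression of CASP3 was quantified by TaqMan qRT-PCR against three housekeeping genes (ACTB, GAPDH, POLR2A), bidirectionally versus 0.5% DMSO. HepaRG cultures received compounds in duplicate, top 100 uM with half-log steps, for 48 h in serum-free induction medium.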

[3] = read-out: Cytochrome P450 (CYP24A1), CYP24A1 (gene 1591); assay: LTEA_HepaRG_CYP24A1: Life Technologies and Expression Analysis (LTEA) Assay for Cytochrome P450 (CYP24A1) using HepaRG (AID 2283478)
In short: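 mRNA of CYP24A1 quantified by TaqMan qRT-PCR (ACTB/GAPDH/POLR2A normalization) after 48 h chemical exposure of HepaRG cells, top concentration 100 uM, half-log steps, 0.5% DMSO vehicle, duplicates. Curves fitted bidirectionally against DMSO baseline.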

[4] = read-out: Cytochrome P450 (CYP1A2), CYP1A2 (gene 1544); assay: LTEA_HepaRG_CYP1A2: Life Technologies and Expression Analysis (LTEA) Assay for Cytochrome P450 (CYP1A2) using HepaRG (AID 2283479)
In short: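 CYP1A2 transcript measured by TaqMan qRT-PCR against three housekeeping genes after 48-hour chemical exposure of HepaRG cells. Eight-point half-log series topping at 100 uM in 0.5% DMSO, duplicates; gain or loss fitted relative to vehicle.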

[5] = read-out: Cytochrome P450 (CYP2B6), CYP2B6 (gene 1555); assay: LTEA_HepaRG_CYP2B6: Life Technologies and Expression Analysis (LTEA) Assay for Cytochrome P450 (CYP2B6) using HepaRG (AID 2283481)
In short: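 CYP2B6 transcript level quantified by qRT-PCR against three housekeeping genes, fitted bidirectionally relative to DMSO. HepaRG cultures received chemicals for 48 h, 8-point half-log series from 100 uM in 0.5% DMSO, duplicate wells, serum-free induction medium.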

[6] = read-out: Cytochrome P450 2C19 (Homo sapiens) (UniProt P33261); assay: LTEA_HepaRG_CYP2C19: Life Technologies and Expression Analysis (LTEA) Assay for CYP2C19 using HepaRG (AID 2283482)
In short: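 CYP2C19 transcript levels by qRT-PCR, normalized to three housekeeping genes, in HepaRG cells after 48 h chemical exposure. Eight-point half-log series topping at 100 uM, 0.5% DMSO vehicle. Increases and decreases both fitted against DMSO.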

[7] = read-out: CYP2E1 (gene 1571); assay: LTEA_HepaRG_CYP2E1: Life Technologies and Expression Analysis (LTEA) Assay for CYP2E1 using HepaRG (AID 2283485)
In short: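 HepaRG cells, plated 48 h, then exposed 48 h in serum-free induction medium to eight half-log concentrations from 100 uM in 0.5% DMSO, duplicate. CYP2E1 mRNA by qRT-PCR, normalized to ACTB/GAPDH/POLR2A; bidirectional fit versus DMSO.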

[8] = read-out: CYP4A11 (gene 1579); assay: LTEA_HepaRG_CYP4A11: Life Technologies and Expression Analysis (LTEA) Assay for CYP4A11 using HepaRG (AID 2283486)
In short: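 Readout is CYP4A11 transcript level by qRT-PCR, normalized to three housekeeping genes and fitted bidirectionally against 0.5% DMSO. Human HepaRG cells were treated 48 h, in duplicate, with an 8-point half-log series topping at 100 uM.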

[9] = read-out: Cytochrome P450 3A4 (Homo sapiens) (UniProt P08684); assay: LTEA_HepaRG_CYP3A4: Life Technologies and Expression Analysis (LTEA) Assay for CYP3A4 using HepaRG (AID 2283487)
In short: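 CYP3A4 transcript measured by TaqMan qRT-PCR and normalized to three housekeeping genes after 48 h chemical exposure of human HepaRG cells. Top concentration 100 uM, half-log steps, 0.5% DMSO vehicle; gain or loss fitted against DMSO baseline.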

[10] = read-out: Pro-epidermal growth factor (Homo sapiens) (UniProt P01133); assay: LTEA_HepaRG_EGF: Life Technologies and Expression Analysis (LTEA) Assay for Epidermal growth factor (EGF) using HepaRG (AID 2283489)
In short: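 EGF transcript measured by Fluidigm TaqMan qRT-PCR with three housekeeping genes for normalization, 48 h after dosing HepaRG cultures in duplicate (top 100 uM, half-log steps, 0.5% DMSO vehicle). Gain or loss relative to DMSO fitted.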

[11] = read-out: Early growth response protein 1 (EGR1) transcription factor, EGR1 (gene 1958); assay: LTEA_HepaRG_EGR1: Life Technologies and Expression Analysis (LTEA) Assay for Early growth response protein 1 (EGR1) transcription factor using HepaRG (AID 2283490)
In short: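 Differentiated HepaRG cells in serum-free induction medium exposed 48 hours, duplicate, to 8 half-log concentrations up to 100 uM in 0.5% DMSO. EGR1 mRNA measured by TaqMan qRT-PCR, normalized to ACTB, GAPDH, POLR2A; bidirectional fit versus DMSO.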

[12] = read-out: Ezrin (EZR), EZR (gene 7430); assay: LTEA_HepaRG_EZR: Life Technologies and Expression Analysis (LTEA) Assay for Ezrin (EZR) using HepaRG (AID 2283491)
In short: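 HepaRG, 48 h chemical exposure, 8-pt half-log series from 100 uM, 0.5% DMSO vehicle, duplicates. Read-out: EZR mRNA by TaqMan qRT-PCR (Fluidigm array), housekeeping-normalized; bidirectional curve fit vs DMSO baseline.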

[13] = read-out: Cytochrome P450 3A7 (Homo sapiens) (UniProt P24462); assay: LTEA_HepaRG_CYP3A7: Life Technologies and Expression Analysis (LTEA) Assay for CYP3A7 using HepaRG (AID 2283492)
In short: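 CYP3A7 transcript measured by qRT-PCR (ACTB, GAPDH, POLR2A normalization) after 48 h chemical exposure of HepaRG cells in duplicate. Eight half-log concentrations, maximum 100 uM, 0.5% DMSO vehicle; bidirectional curve fitting against DMSO baseline.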

[14] = read-out: Fatty Acid-Binding Protein 1 (FABP1), FABP1 (gene 2168); assay: LTEA_HepaRG_FABP1: Life Technologies and Expression Analysis (LTEA) Assay for Fatty Acid-Binding Protein 1 (FABP1) using HepaRG (AID 2283494)
In short: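 Differentiated human HepaRG cells exposed 48 h in serum-free induction medium to eight half-log concentrations up to 100 uM (0.5% DMSO), duplicate. FABP1 mRNA by qRT-PCR, normalised to ACTB, GAPDH, POLR2A; bidirectional fitting against DMSO.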

[15] = read-out: Cytochrome P450 4A22 (Homo sapiens) (UniProt Q5TCH4); assay: LTEA_HepaRG_CYP4A22: Life Technologies and Expression Analysis (LTEA) Assay for Cytochrome P450 4A22 (CYP4A22) using HepaRG (AID 2283495)
In short: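 Gene expression measured by qRT-PCR against three housekeeping genes (ACTB, GAPDH, POLR2A), with gain or loss fitted relative to 0.5% DMSO vehicle. HepaRG cultures received 48 h chemical treatment, top concentration 100 uM, half-log steps, duplicate wells.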

[16] = read-out: cysteine-aspartic acid protease (CASP8), CASP8 (gene 841); assay: LTEA_HepaRG_CASP8: Life Technologies and Expression Analysis (LTEA) Assay for cysteine-aspartic acid protease (CASP8) using HepaRG (AID 2283480)
In short: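 Differentiated HepaRG cells in serum-free induction medium, 48 h exposure, eight-point half-log series from 100 uM in 0.5% DMSO, duplicates. CASP8 mRNA by qRT-PCR, normalized to ACTB, GAPDH, POLR2A; bidirectional fit versus DMSO.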

[17] = read-out: DNA damage-inducible transcript 3 (DDIT3), DDIT3 (gene 1649); assay: LTEA_HepaRG_DDIT3: Life Technologies and Expression Analysis (LTEA) Assay for DNA damage-inducible transcript 3 (DDIT3) using HepaRG (AID 2283488)
In short: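 HepaRG cells, 48 h after plating, exposed 48 h in serum-free induction medium to 8 half-log concentrations up to 100 uM in 0.5% DMSO, in duplicate. DDIT3 mRNA measured by TaqMan qRT-PCR, normalized to ACTB, GAPDH and POLR2A. Fitted bidirectionally against DMSO.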

[18] = read-out: CYP3A5 (gene 1577); assay: LTEA_HepaRG_CYP3A5: Life Technologies and Expression Analysis (LTEA) Assay for CYP3A5 using HepaRG (AID 2283493)
In short: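 HepaRG cells, plated 48 h then in serum-free induction medium, dosed in duplicate for 48 h with eight half-log concentrations up to 100 uM in 0.5% DMSO. Gene mRNA by Fluidigm TaqMan qRT-PCR, normalized to ACTB, GAPDH, POLR2A.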

[19] = read-out: CYP2C8 (gene 1558); assay: LTEA_HepaRG_CYP2C8: Life Technologies and Expression Analysis (LTEA) Assay for CYP2C8 using HepaRG (AID 2283483)
In short: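 Differentiated HepaRG cells in serum-free induction medium exposed 48 h in duplicate to 8 half-log concentrations from 100 uM in 0.5% DMSO. CYP2C8 mRNA by qRT-PCR normalized to ACTB, GAPDH, POLR2A; bidirectional fit versus DMSO.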

[20] = read-out: CYP2C9 (gene 1559); assay: LTEA_HepaRG_CYP2C9: Life Technologies and Expression Analysis (LTEA) Assay for CYP2C9 using HepaRG (AID 2283484)
In short: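 Differentiated human HepaRG cells in serum-free induction medium were exposed 48 h to chemicals in 8-point half-log series from 100 uM (0.5% DMSO), in duplicate. CYP2C9 mRNA was measured by qRT-PCR, normalized to ACTB/GAPDH/POLR2A, with bidirectional fitting versus DMSO.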

Measured: AC50

Sequence of Cytochrome P450 2C19 (Homo sapiens) (P33261 whole entry, looked up): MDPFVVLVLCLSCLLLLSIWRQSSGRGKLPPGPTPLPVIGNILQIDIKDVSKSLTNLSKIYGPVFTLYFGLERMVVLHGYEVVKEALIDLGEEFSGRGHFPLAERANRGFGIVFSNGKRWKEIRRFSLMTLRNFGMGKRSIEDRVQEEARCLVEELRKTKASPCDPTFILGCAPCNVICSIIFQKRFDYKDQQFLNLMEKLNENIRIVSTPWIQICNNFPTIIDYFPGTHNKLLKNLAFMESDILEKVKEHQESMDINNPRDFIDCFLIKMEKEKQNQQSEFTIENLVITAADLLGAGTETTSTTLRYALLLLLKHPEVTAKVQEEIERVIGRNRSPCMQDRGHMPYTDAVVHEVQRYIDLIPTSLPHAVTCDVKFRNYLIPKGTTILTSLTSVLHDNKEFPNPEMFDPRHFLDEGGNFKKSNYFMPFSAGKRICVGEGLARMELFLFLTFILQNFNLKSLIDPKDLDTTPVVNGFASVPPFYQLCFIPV
Sequence of Caspase-3 (Homo sapiens) (P42574 whole entry, looked up): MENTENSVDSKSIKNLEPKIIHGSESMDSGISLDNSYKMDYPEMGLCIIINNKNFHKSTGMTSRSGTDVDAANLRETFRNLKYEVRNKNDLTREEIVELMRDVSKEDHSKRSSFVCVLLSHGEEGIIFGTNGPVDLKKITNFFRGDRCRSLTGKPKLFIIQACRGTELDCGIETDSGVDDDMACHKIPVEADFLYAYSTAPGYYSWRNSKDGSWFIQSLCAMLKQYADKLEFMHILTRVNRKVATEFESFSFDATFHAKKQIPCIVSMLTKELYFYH
Sequence of Cytochrome P450 3A4 (Homo sapiens) (P08684 whole entry, looked up): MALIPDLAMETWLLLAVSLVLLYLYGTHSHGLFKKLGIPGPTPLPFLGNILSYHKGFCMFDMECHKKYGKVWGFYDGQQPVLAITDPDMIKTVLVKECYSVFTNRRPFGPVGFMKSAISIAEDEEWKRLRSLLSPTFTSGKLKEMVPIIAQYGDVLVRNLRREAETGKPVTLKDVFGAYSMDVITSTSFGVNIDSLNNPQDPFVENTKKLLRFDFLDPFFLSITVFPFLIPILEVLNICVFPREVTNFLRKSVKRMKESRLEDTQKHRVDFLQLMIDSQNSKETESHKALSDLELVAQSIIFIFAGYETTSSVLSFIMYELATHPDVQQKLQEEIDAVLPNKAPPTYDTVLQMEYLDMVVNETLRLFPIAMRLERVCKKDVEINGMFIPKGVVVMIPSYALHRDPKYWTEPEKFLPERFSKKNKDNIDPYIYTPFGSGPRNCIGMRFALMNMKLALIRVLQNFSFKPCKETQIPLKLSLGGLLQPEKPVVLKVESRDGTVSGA
Sequence of Cytochrome P450 3A7 (Homo sapiens) (P24462 whole entry, looked up): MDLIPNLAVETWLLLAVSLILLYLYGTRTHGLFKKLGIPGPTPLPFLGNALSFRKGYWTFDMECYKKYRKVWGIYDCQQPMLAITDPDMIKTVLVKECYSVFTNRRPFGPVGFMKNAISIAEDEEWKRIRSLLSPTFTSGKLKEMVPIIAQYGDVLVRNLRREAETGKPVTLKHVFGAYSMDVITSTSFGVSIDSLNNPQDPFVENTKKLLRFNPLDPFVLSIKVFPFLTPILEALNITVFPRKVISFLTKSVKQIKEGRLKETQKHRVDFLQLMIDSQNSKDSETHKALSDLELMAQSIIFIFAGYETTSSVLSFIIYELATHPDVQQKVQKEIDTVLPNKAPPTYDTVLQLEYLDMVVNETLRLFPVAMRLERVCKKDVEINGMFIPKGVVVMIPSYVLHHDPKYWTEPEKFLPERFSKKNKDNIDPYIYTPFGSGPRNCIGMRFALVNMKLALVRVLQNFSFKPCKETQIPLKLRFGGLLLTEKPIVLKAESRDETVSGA

CC[C@H](C)[C@H]1O[C@]2(C=C[C@@H]1C)C[C@@H]1C[C@@H](C/C=C(\C)[C@@H](O[C@H]3C[C@H](OC)[C@@H](O[C@H]4C[C@H](OC)[C@@H](NC)[C@H](C)O4)[C@H](C)O3)[C@@H](C)/C=C/C=C3\CO[C@@H]4[C@H](O)C(C)=C[C@@H](C(=O)O1)[C@]34O)O2
active: [1] 25 µM | [5] 11.6 µM | [6] 12.6 µM | [7] 5.32 µM | [8] 11.7 µM | [9] 23.1 µM | [10] 81.5 µM | [11] 29 µM | [12] 79.5 µM | [13] 19.9 µM | [14] 14.6 µM | [15] 7.23 µM
inactive: [2] | [3] | [4]

COP(=O)(NC(C)=O)SC (stereo not drawn)
not listed: [4] | [19] | [20]
inactive: all other assays above

CC(C)N(C(=O)SCC(Cl)=C(Cl)Cl)C(C)C
active: [4] 73.5 µM
not listed: [7] | [15] | [16] | [18] | [20]
inactive: all other assays above

Cc1ccn2nc(S(=O)(=O)Nc3c(F)cccc3F)nc2n1
active: [9] 40.5 µM
not listed: [16] | [17] | [18] | [19]
inactive: all other assays above
